The values below come from PubChem BioAssay (NCATS).

Several values for one entry are separate records, joined by “and”; a condition that tells them apart may be missing. Equal entries are not always repeated. Records with an inconclusive call do not appear. Activity calls are given as the source filed them. Unless noted, calls follow the shape of the dose curve; as a rule, active = well fitted curve in the direction sought with a large enough effect; inconclusive = small, poorly fitted or top-dose-only effect, or another doubt; inactive = no such curve, though single readings can be large; an effect the other way counts as inactive or inconclusive.

The target of experiment [1] is Cytochrome P450 3A4 (Homo sapiens) (UniProt P08684). Nature of the experiment: qHTS Assay for Inhibitors and Substrates of Cytochrome P450 3A4 (AID 884). Also: potency is read from the fitted curve at half-maximal effect; nearly all actives have a fitted effect of over 50% in size. A digest of the protocol: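 20 nM human CYP3A4 with 25 uM Luciferin-PPXE (at KM) in 200 mM KPO4, preincubated 10 min with compound; NADPH regeneration started a 60 min RT reaction. Luciferin detected by luminescence, normalized to 57 uM ketoconazole as full inhibition.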
Sequence of Cytochrome P450 3A4 (Homo sapiens) (P08684 whole entry, looked up): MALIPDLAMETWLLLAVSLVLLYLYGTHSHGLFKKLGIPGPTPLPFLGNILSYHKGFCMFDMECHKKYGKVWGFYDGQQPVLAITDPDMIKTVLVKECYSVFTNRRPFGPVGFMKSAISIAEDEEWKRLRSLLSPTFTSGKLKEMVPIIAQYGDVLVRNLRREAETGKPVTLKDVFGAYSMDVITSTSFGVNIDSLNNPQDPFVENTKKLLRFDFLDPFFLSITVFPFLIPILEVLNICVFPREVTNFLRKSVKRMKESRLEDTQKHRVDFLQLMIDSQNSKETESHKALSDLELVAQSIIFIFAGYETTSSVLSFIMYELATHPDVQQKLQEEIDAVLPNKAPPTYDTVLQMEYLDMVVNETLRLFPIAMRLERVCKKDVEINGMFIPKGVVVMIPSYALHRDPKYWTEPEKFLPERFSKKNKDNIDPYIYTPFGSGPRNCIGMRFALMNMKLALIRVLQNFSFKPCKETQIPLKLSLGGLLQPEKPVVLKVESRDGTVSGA

The target is the same in experiment [2]. Nature of the experiment: qHTS Assay for Activators of Cytochrome P450 3A4 (AID 885). Also: nearly all actives have a fitted effect of over 65% in size. The method in brief: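 Quantitative HTS format: compounds preincubated with 20nM human CYP3A4 and Luciferin-PPXE substrate at KM, reaction started by NADPH regeneration, stopped after 60 min, luciferase luminescence read 20 min later.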
Background: qHTS replaces the single test concentration by a dilution series.

The nature of experiment [3]: Confirmation and Secondary Assay for Modulators of Hemoglobin Beta Chain Splicing at IVS2 654 locus (AID 910).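 Also: HeLa cells stably carrying EGFP split by mutant beta-globin IVS2-654 intron; % of control where 0% means no effect.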 The method in brief:
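HeLa cells stably expressing EGFP interrupted by β-globin IVS2-654 intron, seeded overnight in Opti-MEM/2% FCS, then treated 2 days at 37 °C. Restored splicing read as total peak GFP intensity per well by laser scanning cytometry (488 nm excitation, 500–520 nm emission); 500 nM antisense PNA as control.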

Experiment [4] can be described thus: Confirmation and Secondary Assay for Modulators of Hemoglobin Beta Chain Splicing at IVS2 705 locus (AID 930).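 Also: HeLa cells stably expressing the EGFP-705 splicing reporter; GFP fluorescence per well restored by corrected splicing of the IVS2-705 intron in EGFP; % of control where 0% means no effect.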 A digest of the protocol:
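Read-out: total peak GFP fluorescence per well (488 nm excitation, 500-520 nm emission) by laser-scanning cytometry. Cells: HeLa EGFP-705 splicing reporter, 2 days compound exposure in Optimem/2% FCS.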

A short description of experiment [5]: qHTS Assay for Lipid Storage Modulators (AID 1519; calls by dose curve; as to activity change, negative = inhibition: % is scaled to controls: 0 for no effect and ±100 for the full control effect). As to conditions: Drosophila S3 cells, BODIPY lipid droplet/cell ratio, laser cytometry, cells loaded with oleic acid. The method in brief:
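Cells seeded at 5,000 per well were treated with compounds over a concentration series and loaded with oleic acid (400 uM, as added). Lipid droplet fluorescence (488 nm excitation, 500-530 nm channel) was read by laser-scanning cytometry and normalized to 20 uM Triacsin C.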

For experiment [6], the target named is Ubiquitin carboxyl-terminal hydrolase 1 (Homo sapiens) (UniProt O94782). Nature of the experiment: Inhibitors of USP1/UAF1: Pilot qHTS (AID 504865).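 Also: rhodamine fluorescence freed from ubiquitin-rhodamine substrate followed over time; top concentration of the series differs between compounds; % is scaled to controls: 0 for no effect and ±100 for the full control effect; nearly all actives have a fitted effect of over 35% in size.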 A digest of the protocol:
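USP1/UAF1 complex at 1 nM preincubated 15 min at room temperature with compound, then Ub-Rho substrate added at 150 nM final. Fluorescence (480/540 nm) read kinetically in 50 mM HEPES pH 7.8, 0.5 mM EDTA, 1 mM TCEP, 0.1 mg/ml BSA, 0.01% Tween-20.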

Sequence of Ubiquitin carboxyl-terminal hydrolase 1 (Homo sapiens) (O94782 whole entry, looked up): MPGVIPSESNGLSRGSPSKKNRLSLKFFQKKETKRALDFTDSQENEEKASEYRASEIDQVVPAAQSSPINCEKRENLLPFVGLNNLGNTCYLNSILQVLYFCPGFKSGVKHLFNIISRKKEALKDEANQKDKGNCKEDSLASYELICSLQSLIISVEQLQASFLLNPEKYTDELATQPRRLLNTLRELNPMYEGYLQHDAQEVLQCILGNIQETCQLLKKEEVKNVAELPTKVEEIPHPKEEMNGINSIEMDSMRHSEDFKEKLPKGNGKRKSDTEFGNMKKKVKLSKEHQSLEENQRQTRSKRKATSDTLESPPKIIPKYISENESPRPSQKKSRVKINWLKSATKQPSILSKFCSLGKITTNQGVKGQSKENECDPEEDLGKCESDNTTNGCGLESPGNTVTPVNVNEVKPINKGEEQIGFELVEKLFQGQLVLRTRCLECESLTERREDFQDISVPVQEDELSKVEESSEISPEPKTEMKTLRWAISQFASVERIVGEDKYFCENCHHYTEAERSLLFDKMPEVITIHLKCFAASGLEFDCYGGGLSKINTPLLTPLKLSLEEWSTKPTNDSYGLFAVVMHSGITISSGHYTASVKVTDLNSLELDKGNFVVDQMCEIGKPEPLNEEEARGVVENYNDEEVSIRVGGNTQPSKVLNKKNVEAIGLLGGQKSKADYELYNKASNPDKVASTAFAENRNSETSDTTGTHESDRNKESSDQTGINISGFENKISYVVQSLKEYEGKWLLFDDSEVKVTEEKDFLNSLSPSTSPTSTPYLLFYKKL

Turning to `C=C1C2CC[C@@]3(C)C(c4ccoc4)OC(=O)C[C@@]13OC1CC(O)C(C)(C)C(CC(=O)OC)[C@@]12C` (stereo partly drawn), the Potency in experiment [1] is 12.6 µM (active) and 7.94 µM (active). Moreover, the Potency entry in experiment [2], in experiment [3] and in experiment [6] was “inactive” in each case. Also, the compound was classed as inactive in experiment [4]. The activity change, negative = inhibition in experiment [5] (at 57.5 µM (top of the series)) was -26.4% (inactive) and -20.4% (inactive). Besides, the max response in experiment [5] (measured here: cell count channel max response) was 9.22% and 0.891%; in experiment [5] (measured here: lipid channel max response), -12.6% and -14.6%.
